Data as given in paper PMC9911399, “Two distinct binding modes provide the RNA-binding protein RbFox with extraordinary sequence specificity”.
Substitutions are numbered along the chain they refer to; changes in the protein carry UniProt numbers. The full ranking holds about 16,000 sequences; the median of “ka relative to ugcaugu” is about 0.096, and the highest 2% start at about 0.35. The sample holds the highest values, similar sequences and a random draw of the others, so the mix is not that of the screen.

T1: RBFOX1 RRM RbFoxmut (Fox-RRM*) (Homo sapiens, UniProt Q9NWB1 109-208, R118D;E147R;N151S;E152T)
T1 sequence: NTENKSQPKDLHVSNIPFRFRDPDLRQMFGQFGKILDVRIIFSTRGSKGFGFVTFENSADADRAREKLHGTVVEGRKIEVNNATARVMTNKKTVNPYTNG

B1: AGAACGU (DNA:RNA)
RNA: GGGAGACCGGAAUUCAGAUUGUCCAGAACGUUUAAAUCCCGUCGUAGCCACCA
DNA 1: CAATCTGAATTCCGGTCTCCC
DNA 2: TGGTGGCTACGACGGGATT
B2: GAGAACG (DNA:RNA)
RNA: B1 RNA with A25G, G26A, A27G, C29A, G30C, U31G
DNA 1: CAATCTGAATTCCGGTCTCCC
DNA 2: TGGTGGCTACGACGGGATT
B3: AGGAACG (DNA:RNA)
RNA: B1 RNA with A27G, C29A, G30C, U31G
DNA 1: CAATCTGAATTCCGGTCTCCC
DNA 2: TGGTGGCTACGACGGGATT
B4: GAACGUG (DNA:RNA)
RNA: B1 RNA with A25G, G26A, A28C, C29G, G30U, U31G
DNA 1: CAATCTGAATTCCGGTCTCCC
DNA 2: TGGTGGCTACGACGGGATT
B5: AGGACCG (DNA:RNA)
RNA: B1 RNA with A27G, G30C, U31G
DNA 1: CAATCTGAATTCCGGTCTCCC
DNA 2: TGGTGGCTACGACGGGATT
B6: CAGAACG (DNA:RNA)
RNA: B1 RNA with A25C, G26A, A27G, C29A, G30C, U31G
DNA 1: CAATCTGAATTCCGGTCTCCC
DNA 2: TGGTGGCTACGACGGGATT
B7: UGAACGU (DNA:RNA)
RNA: B1 RNA with A25U
DNA 1: CAATCTGAATTCCGGTCTCCC
DNA 2: TGGTGGCTACGACGGGATT
B8: GGGAACG (DNA:RNA)
RNA: B1 RNA with A25G, A27G, C29A, G30C, U31G
DNA 1: CAATCTGAATTCCGGTCTCCC
DNA 2: TGGTGGCTACGACGGGATT
B9: GUGAACG (DNA:RNA)
RNA: B1 RNA with A25G, G26U, A27G, C29A, G30C, U31G
DNA 1: CAATCTGAATTCCGGTCTCCC
DNA 2: TGGTGGCTACGACGGGATT
B10: UGGACAG (DNA:RNA)
RNA: B1 RNA with A25U, A27G, G30A, U31G
DNA 1: CAATCTGAATTCCGGTCTCCC
DNA 2: TGGTGGCTACGACGGGATT
B11: CCUUCUU (DNA:RNA)
RNA: B1 RNA with A25C, G26C, A27U, A28U, G30U
DNA 1: CAATCTGAATTCCGGTCTCCC
DNA 2: TGGTGGCTACGACGGGATT
B12: UCGGAUG (DNA:RNA)
RNA: GGGAGACCGGAAUUCAGAUUGUCCUCGGAUGUUAAAUCCCGUCGUAGCCACCA
DNA 1: CAATCTGAATTCCGGTCTCCC
DNA 2: TGGTGGCTACGACGGGATT
B13: GAAGCGU (DNA:RNA)
RNA: B1 RNA with A25G, G26A, A28G
DNA 1: CAATCTGAATTCCGGTCTCCC
DNA 2: TGGTGGCTACGACGGGATT
B14: GCAUAGU (DNA:RNA)
RNA: B1 RNA with A25G, G26C, A28U, C29A
DNA 1: CAATCTGAATTCCGGTCTCCC
DNA 2: TGGTGGCTACGACGGGATT
B15: CCCCGCA (DNA:RNA)
RNA: B12 RNA with U25C, G27C, G28C, A29G, U30C, G31A
DNA 1: CAATCTGAATTCCGGTCTCCC
DNA 2: TGGTGGCTACGACGGGATT
B16: GCAUGUU (DNA:RNA)
RNA: B1 RNA with A25G, G26C, A28U, C29G, G30U
DNA 1: CAATCTGAATTCCGGTCTCCC
DNA 2: TGGTGGCTACGACGGGATT
B17: GCCAUGU (DNA:RNA)
RNA: B1 RNA with A25G, G26C, A27C, C29U
DNA 1: CAATCTGAATTCCGGTCTCCC
DNA 2: TGGTGGCTACGACGGGATT
B18: GCAAUGU (DNA:RNA)
RNA: B1 RNA with A25G, G26C, C29U
DNA 1: CAATCTGAATTCCGGTCTCCC
DNA 2: TGGTGGCTACGACGGGATT
B19: CGCAUUG (DNA:RNA)
RNA: B1 RNA with A25C, A27C, C29U, G30U, U31G
DNA 1: CAATCTGAATTCCGGTCTCCC
DNA 2: TGGTGGCTACGACGGGATT
B20: CGCAUGU (DNA:RNA)
RNA: B1 RNA with A25C, A27C, C29U
DNA 1: CAATCTGAATTCCGGTCTCCC
DNA 2: TGGTGGCTACGACGGGATT
B21: CCGCAUG (DNA:RNA)
RNA: B12 RNA with U25C, G28C
DNA 1: CAATCTGAATTCCGGTCTCCC
DNA 2: TGGTGGCTACGACGGGATT
B22: GUUUUUU (DNA:RNA)
RNA: B1 RNA with A25G, G26U, A27U, A28U, C29U, G30U
DNA 1: CAATCTGAATTCCGGTCTCCC
DNA 2: TGGTGGCTACGACGGGATT

The binders below were run against T1, RBFOX1 RRM RbFoxmut (Fox-RRM*) (assay: EMSA; HiTS-Eq, 1 nM pool, 10 min; buffer printed only for the single-RNA assays: 10 mM Tris pH 7.5, 150 mM NaCl, 3.4 mM EDTA, 0.001% NP-40, 30 C). Conditions: tags: His6 N-terminal (pET28a); label: 5' 32P.
How it was run: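 Relative association constants, normalised to the cognate motif, were derived by comparing read counts of each RNA species with those of the control reaction. The RNA sequenced was the free fraction, separated by 8% native PAGE after a 10 min equilibration in 50 µL of 1 nM 5′-radiolabelled RNA (7 randomized nucleotides) with increasing concentrations of purified wild-type or mutant RbFox RRM.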

| Binder | binding signal |
| --- | --- |
| B1 | 0.149 KA relative to UGCAUGU |
| B2 | 0.347 KA relative to UGCAUGU |
| B3 | 0.576 KA relative to UGCAUGU |
| B4 | 0.226 KA relative to UGCAUGU |
| B5 | 0.183 KA relative to UGCAUGU |
| B6 | 0.168 KA relative to UGCAUGU |
| B7 | 0.242 KA relative to UGCAUGU |
| B8 | 0.472 KA relative to UGCAUGU |
| B9 | 0.538 KA relative to UGCAUGU |
| B10 | 0.0526 KA relative to UGCAUGU |
| B11 | 0.0561 KA relative to UGCAUGU |
| B12 | 0.119 KA relative to UGCAUGU |
| B13 | 0.0921 KA relative to UGCAUGU |
| B14 | 0.192 KA relative to UGCAUGU |
| B15 | 0.118 KA relative to UGCAUGU |
| B16 | 0.776 KA relative to UGCAUGU |
| B17 | 0.188 KA relative to UGCAUGU |
| B18 | 0.12 KA relative to UGCAUGU |
| B19 | 0.179 KA relative to UGCAUGU |
| B20 | 1.08 KA relative to UGCAUGU |
| B21 | 1.13 KA relative to UGCAUGU |
| B22 | 0.0932 KA relative to UGCAUGU |
